Results taken from PubChem BioAssay (NCATS).
Records with an inconclusive call do not appear. Calls of active or inactive are those of the source. Calls follow the shape of the dose curve; as a rule, active = well fitted inhibition curve with a large enough effect; inconclusive = small, poorly fitted or top-dose-only effect; inactive = flat fitted curve, though single readings scatter.

Columns and labels:
Experiment in all cases: qHTS profiling for inhibitors of Plasmodium falciparum proliferation (AID 504749); also: nearly all actives have a fitted effect of over 60% in size
Conditions in all cases: P. falciparum in erythrocytes, SYBR Green DNA, 72 h; series mostly up to 28.7 µM
CP211 = test system: CP211
In short: (§1)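 In a 72 h erythrocytic culture (37 C, humidified, 5% CO2) at 2.5% hematocrit and 0.3% starting parasitemia, compounds were tested; SYBR Green I in detergent lysis buffer stained parasite DNA overnight.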

CP215 = test system: CP215
In short: as §1

CP217 = test system: CP217
In short: as §1

CP237 = test system: CP237
In short: as §1

CP238 = test system: CP238
In short: as §1

CP247 = test system: CP247
In short: as §1

CP250 = test system: CP250
In short: as §1

CP252 = test system: CP252
In short: as §1

CP256 = test system: CP256
In short: as §1

CP260 = test system: CP260
In short: as §1
Potency is read from the fitted curve at half-maximal effect.

Row | SMILES | Potency (CP211) | Potency (CP215) | Potency (CP217) | Potency (CP237) | Potency (CP238) | Potency (CP247) | Potency (CP250) | Potency (CP252) | Potency (CP256) | Potency (CP260)
1 | CCCCCCCCCCCCCC[N+](C)(C)C | 6.01 µM (active) | 8.49 µM (active) | 8.91 µM (active) | 5.01 µM (active) | 3.98 µM (active) | 3.98 µM (active) | 5.62 µM (active) | 7.08 µM (active) | 7.94 µM (active) | 3.98 µM (active)
2 | Nc1ccc2cc3ccc(N)cc3nc2c1 |  |  |  | 12.6 µM (active) |  |  |  |  |  | 8.91 µM (active)
3 | CN1CCCN(C(c2ccccc2)c2ccc(Cl)cc2)CC1 (centres undefined) |  |  | 14.1 µM (active) | 11.2 µM (active) |  | 11.2 µM (active) | 12.6 µM (active) |  | 10 µM (active) | 10 µM (active)
4 | CCCCCCCCCCCCCCCC[n+]1ccccc1 | 6.75 µM (active) | 13.5 µM (active) | 5.62 µM (active) | 7.94 µM (active) | 7.08 µM (active) | 5.62 µM (active) | 6.31 µM (active) | 6.31 µM (active) | 8.91 µM (active) | 3.98 µM (active)
5 | Nc1ncnc2nc[nH]c12 | inactive | inactive | inactive | inactive | inactive | inactive | inactive | inactive | inactive | inactive
6 | CN1CCC(Nc2ncc3ncnc(Nc4ccc(F)c(Cl)c4)c3n2)CC1 |  |  | 11.2 µM (active) |  |  |  |  | 7.94 µM (active) |  | 
7 | Nc1c2ccccc2nc2ccccc12 |  |  |  | 8.91 µM (active) | 10 µM (active) | 10 µM (active) |  | 10 µM (active) | 11.2 µM (active) | 7.94 µM (active)
8 | O=C(Nc1ccc(Cl)cc1)Nc1ccc(Cl)c(Cl)c1 | 6.01 µM (active) | 6.75 µM (active) | 2.24 µM (active) | 2 µM (active) | 3.55 µM (active) | 3.98 µM (active) | 3.16 µM (active) | 3.55 µM (active) | 2.24 µM (active) | 2 µM (active)
9 | O=[N+]([O-])c1ccc(O)c2ncccc12 |  |  |  |  |  | 11.2 µM (active) |  | 8.91 µM (active) |  | 
10 | O=S(=O)(O)c1ccc2nc(-c3ccccc3)[nH]c2c1 | inactive | inactive | inactive | inactive | inactive | inactive | inactive | inactive | inactive | inactive
11 | CCCCCCCCCCCCCCCC[N+](C)(C)Cc1ccccc1 | 10.7 µM (active) | 9.53 µM (active) | 3.16 µM (active) | 3.55 µM (active) | 0.891 µM (active) | 2.24 µM (active) | 2.51 µM (active) | 3.16 µM (active) | 3.98 µM (active) | 2 µM (active)
12 | CC(NCCC(c1ccccc1)c1ccccc1)c1ccccc1 (centres undefined) |  |  | 8.91 µM (active) | 10 µM (active) |  | 7.94 µM (active) |  | 10 µM (active) | 12.6 µM (active) | 10 µM (active)
